# DT40 TDP1 no CPT: qHTS for Inhibitors of human tyrosyl-DNA phosphodiesterase 1 (TDP1): qHTS in cells in absence of CPT | DT40 Tdp1-/- hTDP1 cells, no CPT, ATP luminescence, 48 h | hit rate 15% among 420,000 | Potency, µM (doses to about 46.2 µM), for the others: top-dose activity change, negative = growth inhibition, actives largely listed as inhibitors; also: potency is read from the fitted curve at half-maximal effect; nearly all actives have a fitted effect of over 55% in size
#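 Luminescent ATP content (CellTiter-Glo) served as the growth readout. Knockout chicken DT40 cells expressing human TDP1 were exposed to compounds without camptothecin for a minimum 48 hr at 37 °C.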
# TDP1 inh: inhibitors of human tyrosyl-DNA phosphodiesterase TDP1; Q9NUW8; recombinant TDP1, AlphaScreen DNA substrate cleavage; Potency, µM (doses to about 130 µM), inactives show at the highest dose activity change, negative = inhibition, hits mostly inhibitors; hit rate 0.28% among 350,000; also: potency is read from the fitted curve at half-maximal effect; nearly all actives have a fitted effect of over 40% in size
# Target sequence (Q9NUW8 whole entry, looked up): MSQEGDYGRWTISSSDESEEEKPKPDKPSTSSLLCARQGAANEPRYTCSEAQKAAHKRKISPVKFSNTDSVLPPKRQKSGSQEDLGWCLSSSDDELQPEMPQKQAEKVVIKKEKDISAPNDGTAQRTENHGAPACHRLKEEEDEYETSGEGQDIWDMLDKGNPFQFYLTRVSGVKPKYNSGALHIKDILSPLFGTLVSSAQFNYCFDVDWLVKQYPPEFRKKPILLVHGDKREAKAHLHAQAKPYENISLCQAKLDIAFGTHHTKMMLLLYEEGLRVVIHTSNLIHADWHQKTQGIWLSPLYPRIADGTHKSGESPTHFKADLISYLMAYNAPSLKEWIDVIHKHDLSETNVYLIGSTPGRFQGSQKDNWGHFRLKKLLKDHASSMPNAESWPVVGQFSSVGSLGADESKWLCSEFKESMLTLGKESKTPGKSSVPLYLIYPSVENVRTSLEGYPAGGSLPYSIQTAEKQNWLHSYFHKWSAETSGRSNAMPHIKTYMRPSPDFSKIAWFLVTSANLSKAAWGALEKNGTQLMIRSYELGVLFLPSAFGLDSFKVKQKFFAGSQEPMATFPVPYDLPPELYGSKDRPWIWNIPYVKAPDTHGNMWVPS
#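 Tdp1 1 nM final; 15 min RT w/ cpd; substrate 15 nM, 5 min; beads 10 ug/ml, 10 min; AlphaScreen read. Neg ctrl: no enzyme.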
# CtBP-E1A inh: inhibitors of CtBP/E1A interaction | AlphaScreen GST-E1A/His-CtBP binding, 1536-well; hits give low values | activity change, % (no concentration beside the values) | hit rate 0.49% among 340,000 | AID 651724; in the data active = activity change below about -65%; inconclusive = mostly about -30% to -63%
#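 AlphaScreen with 125 nM GST-E1A and 125 nM His-CtBP (5X stocks) in Tris pH 8.0, 300 mM NaCl, BSA, Tween 20, TCEP. Compounds preincubated 2 h at 37 deg C, then glutathione donor/nickel acceptor beads added for 1 h at 37 deg C in dark.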
# IL1B secr inh: blocks inflammasome-driven IL-1 beta release | THP-1 LPS/ATP IL-1B secretion, AlphaLISA, 16 h; hits give low values | activity change, % at 57.5 µM | hit rate 4.7% among 360,000 | AID 743279; in the data active = activity change below about -50%; inconclusive = mostly about -30% to -49%
#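 Secreted IL-1B measured by AlphaLISA bead assay after 16 h compound exposure of THP-1 cells; compounds (final up to 57.5 uM) added 1 h before LPS (250 ng/mL) and ATP (1.25 mM) stimulation; lower signal means less secretion.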
# Six1-Eya2 inh: inhibitors of human Six1/Eya2 interaction; hit rate 0.56% among 360,000; Q15475+O00167; activity change, % (test concentration not listed); AlphaScreen GST-Six1/His-Eya2 binding, biochemical; hits give low values; AID 651725; in the data active = activity change below about -65%; inconclusive = mostly about -30% to -63%
#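 Compounds are tested against tagged Six1 and Eya2 proteins bridged by glutathione donor and nickel acceptor beads; after a one-hour incubation at 37 °C without light, AlphaScreen emission is recorded.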
# DT40 TDP1 CPT: growth inhibition of DT40 Tdp1-/-;hTDP1 cells with camptothecin (screen for TDP1 inhibitors). chicken DT40 Tdp1-/-;hTDP1 cells + 20 nM CPT, ATP luminescence, 48 h. Potency, µM (highest dose often 46.2 µM), inactives show at the top dose activity change, negative = growth inhibition, hits mostly inhibitors. hit rate 12% among 420,000. AID 686979; also: potency is read from the fitted curve at half-maximal effect; nearly all actives have a fitted effect of over 55% in size
#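 Chicken DT40 Tdp1-/- cells complemented with human TDP1, 400 cells/well, exposed to compounds plus 20 nM camptothecin for at least 48 h at 37 C; viability read as ATP content by CellTiter-Glo luminescence.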
# The depositor's hits bear a star; ? = inconclusive; nt = no result given; [ ] = dose if it differs, or a comment. Compounds with a hit are over-represented: about 18% of the library has one in this group of screens. Unless noted, calls follow the shape of the dose curve; as a rule, active = well fitted curve in the direction sought with a large enough effect; inconclusive = small, poorly fitted or top-dose-only effect, or another doubt; inactive = no such curve, though single readings can be large; an effect the other way counts as inactive or inconclusive. % is scaled to controls: 0 for no effect and ±100 for the full control effect.
SMILES,DT40 TDP1 no CPT,TDP1 inh,CtBP-E1A inh,IL1B secr inh,Six1-Eya2 inh,DT40 TDP1 CPT
Cc1cccc(N2CCN(c3nc4ccc(C(=O)c5ccccc5)cc4n4cnnc34)CC2C)c1 (configuration not stated),13µM*,2.8%,nt,nt,nt,18.4µM*
CCOc1ccccc1CNc1ccc(O)cc1,?,5.4%,?,37.7,?,16.4µM*
COc1cc(/C=C/C(=O)c2ccc(Cl)s2)cc(OC)c1O,29.1µM*,3.5%,-2.8,-105.0*,3.8,?
Oc1ccccc1Nc1nc(NCc2ccccc2)c2ccccc2n1,11.6µM*,8.1%,0.2,-100.6*,-7.8,11.6µM*
CCN(CC)S(=O)(=O)c1ccc(N/N=C/c2cc(OC)c(OC)cc2OC)nc1,?,8.0%,-3.4,25.8,1.6,-5.1%
O=C(Cc1ccc(Br)cc1)OCC(=O)N1CCc2ccccc2C1,-9.5%,-2.8%,5.6,17.1,7.6,18.2%
COc1ccc(NC(=O)c2ccccn2)cc1S(=O)(=O)N1CCOCC1,?,2.7%,-17.4,-15.1,-18.3,-17.7%
CC(=O)c1cc(NC(=O)c2ccc(C)cc2)c(=O)oc1C,?,1.2%,0.0,-106.1*,-7.9,23.1µM*
Cc1cc([N+](=O)[O-])ccc1NCc1ccccc1[N+](=O)[O-],-23.8%,9.0%,-9.6,-70.9*,-11.2,-14.8%
COc1cccc(NC(=O)CN(C)CC(=O)Nc2ccc(C)c([N+](=O)[O-])c2)c1,10.3µM*,nt,-14.3,-2.5,-11.2,?
CCC(C(=O)Nc1ccc(C(C)=O)cc1)n1c(C)c2cnn(-c3ccccc3)c(=O)c2c1C (configuration not stated),?,5.1%,nt,nt,nt,23.1µM*
COC(=O)NCC(c1cccnc1)N1CCN(c2ccc(F)cc2)CC1 (configuration not stated),-15.8%,1.3%,nt,nt,nt,-12.4%
COc1ccc(OC)c(NC(=O)NNC(=O)CCCOc2ccc(Cl)cc2C)c1,?,2.4%,-24.0,-55.3*,-6.5,?
N/C(=N\OC(=O)COc1ccc(Cl)cc1Br)c1cccnc1,-8.1%,7.4%,11.1,-11.8,4.6,-2.0%
C[C@]1(C(=O)NCc2cc(F)cc(C(F)(F)F)c2)C=C[C@@H](Cc2ccccc2)N1C(=O)c1ccccc1,?,1.3%,-9.9,8.0,0.3,16.4µM*
CCN(Cc1ccccc1)C(=O)c1oc2ccc(C)cc2c1C,?,-20.2%,14.6,-4.1,27.3,-1.2%
CC(C)(C)N(Cc1ccccc1)C(=O)COC(=O)C1CC1,-20.8%,0.4%,-4.4,-12.8,14.8,-6.1%
CCOc1c(Br)cc(/C=C2\N=C(C)OC2=O)cc1Br,?,nt,5.2,-1.2,2.3,20.6µM*
Cc1ccc(S(=O)(=O)/N=C(/Nc2ccccc2C)c2ccccc2)cc1,?,-3.1%,3.3,-7.3,-2.0,?
CC(CC(=O)Nc1ccc2c(c1)c(=O)n(C)n2Cc1cccc(C(F)(F)F)c1)C(F)(F)F (configuration not stated),?,nt,3.4,3.4,8.7,-26.6%
CCc1ccccc1NC(=O)CCCSc1nc(-c2ccco2)cc(C(F)(F)F)n1,-22.1%,4.2%,nt,nt,nt,-9.1%
O=C(CN1C2CCCC1CC(NC(=O)C1CCCCC1)C2)NCc1ccc(F)cc1 (configuration not stated),16.4µM*,nt,nt,-0.1,-3.4,?
COCCN(Cc1cc2cc3c(cc2nc1Cl)OCO3)C(=O)Nc1ccccc1OC,23.1µM*,0.9%,10.4,-25.9,1.4,16.4µM*

# Assay outcomes (PubChem BioAssay)
